Where “and” joins values, the source holds several entries; their conditions need not be identical. Equal entries are not always repeated. Inconclusive results are not listed. Calls of active or inactive are those of the source. Calls come from the whole dose curve; as a rule, active = well fitted cell-killing curve with a large enough effect; inconclusive = small, poorly fitted or top-dose-only effect; inactive = flat fitted curve, though single readings scatter. Where a SMILES comes first, the peptide text is derived from it. Peptide text beside a SMILES is read from it. [ ]: non-standard residue; d: D form. * marks the point of attachment. pGlu = O=C1CC[C@@H](C(=O)O)N1; Cbz = O=C(OCc1ccccc1)*
% is set by controls: 0 for no effect and ±100 for the full control effect.

The test is described as follows: Cellular viability qHTS for adrenocortical cancer (ACC) cell line SW-13 (AID 1963989).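 For activity (max response): cells grown in serum-free medium with ITS supplement.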 Note: nearly all actives have a fitted effect of over 65% in size. The settings on record: SW-13 ACC cells viability, CellTiter-Glo, 48 h; activity (max response): active compounds read low. From the text:
PI: Naris Nilubol, MD Surgical Oncology Program, National Cancer Institute (NCI) National Institute of Health (NIH), Bethesda, Maryland Adrenocortical cancer (ACC) is a rare malignancy with poor survival outcomes and few treatment options. Currently, mitotane is the only FDA-approved therapy for ACC. Although adjuvant radiation therapy is rarely utilized, it has the potential to improve survival in select cases. Through a quantitative high-throughput drug screen (qHTS), we identified auranofin (AF), a thioredoxin reductase (TXNRD) inhibitor, as a promising candidate drug. This study aims to evaluate whether AF can enhance the efficacy of radiation therapy in the treatment of ACC. Two human ACC cell lines, SW-13 and NCI-H295R, were screened using the National Center for Advancing Translational Sciences (NCATS) Pharmaceutical Collection (NPC) and the Mechanism Interrogation PlatE (MIPE) library (~4,991 compounds). CellTiter-Glo (Cat # G7570, Promega, Madison, WI) was utilized to measure cell viability. Described herein are the results of the corresponding viability assay.
PROTOCOL TABLE (as described by Inglese J, Shamu CE and Guy RK. 2007) SEQUENCE No. (e.g., 1, 2, 3, etc.); […] (e.g., Cells, Incubation, Reagent, etc.); VALUE; DESCRIPTION. 1; Cells; 5 uL; white, solid-bottom, 1536-well tissue-culture treated plates. 2; Time; overnight culture at 37C with 5% CO2. 3; Compounds and control; 23 nL; Kalypsis pin tool (Wako USA) equipped with a 1536-well pin head to transfer to the assay plates. 4; Time; 48 hours; 37C with 5% CO2. 5; Reagent; 4 uL; CellTiter-Glo luminescent substrate mix. 6; Time; 20 min at room temperature. 7; Detection; Luminescence; ViewLux plate reader NOTES (numbers refer to Sequence numbers above) 1. SW13 cells were harvested from a T175 flask and resuspended in ITS-supplemented DMEM serum-free medium at a concentration of 300 000 cells/mL. Then 5 uL of resuspended cells were dispensed into each well of white, solid-bottom, 1536-well tissue-culture-treated plates using a multidrop combi dispenser. The plates were covered with stainless steel gasket lids. 2-3. The plates were cultured overnight at 37C with 5% CO2. Twenty-three nL of compounds (eight selected concentrations from the NPC / MIPE) or positive control (10 mM stock of bortezomib) in DMSO was transferred to each well of the assay plate using a pin tool (Kalypsys, San Diego, CA, USA). The final concentration of the compounds in the 5 uL assay volume ranged from 0.5 nM to 46 uM. 4-6. After 48 hours of incubation at 37C and 5% CO2, 4 uL of CellTilter-Glo luminescent substrate mix (Promega, Madison, WI, USA) was added to each well. Then the plates were incubated for 20 minutes at room temperature. 7. After incubation, luminescence was measured using a ViewLux plate reader (PerkinElmer, Waltham, MA, USA) with a clear filter was used to measure the number of metabolically competent cells. To determine compound activity in the qHTS assay, the titration-response data for each sample was plotted and modeled by a four-parameter logistic fit yielding IC50 and efficacy (maximal response) values. […] REFERENCES: Inglese J, Shamu CE and Guy RK, Reporting data from high throughput screening of small molecule libraries, Nature Chemical Biology, 2007, 3(8): 438-441. doi.org/10.1038/nchembio0807-438.
(In general: In qHTS, concentration-response curves come from the screen itself.)
Regarding `Cc1ccnc(NS(=O)(=O)c2ccc(NC(=O)Nc3ccc(S(=O)(=O)Nc4nccc(C)n4)cc3)cc2)n1`, the activity (max response) is -24.6% (inactive).

As to `CC(C)C[C@@H](C=O)NC(=O)[C@H](CC(C)C)NC(=O)[C@H](CC(C)C)NC(=O)OCc1ccccc1` (Cbz-Leu-Leu-Leu-aldehyde), the Potency was 0.794 µM (active).

`C[C@@H](O[C@H]1OCCN(Cc2n[nH]c(=O)[nH]2)[C@@H]1c1ccc(F)cc1)c1cc(C(F)(F)F)cc(C(F)(F)F)c1`: the Potency is 22.4 µM (active).

Take `COc1ccccc1C(=O)Nc1cc2c(cc1N1CCCCC1)n(C)c(=O)n2C`: the activity (max response) is -17.1% (inactive).

With `CC(=O)c1ccc(O)c(C(N)=O)c1`, the activity (max response) was 17.1% (inactive).

Consider `CN1C(=O)C(Cc2c[nH]c3ccccc23)NC1=S` (stereo not given), for which the activity (max response) was 7.04% (inactive).

For `O=C(N[C@H](CO)[C@H](O)c1ccc([N+](=O)[O-])cc1)C(Cl)Cl`, the activity (max response) was -5.45% (inactive).

Consider `O=C(OCc1ccccc1)c1ccccc1`, for which the activity (max response) was -7.64% (inactive).

Consider `CCC1(c2ccccc2)C(=O)NCNC1=O`, for which the activity (max response) was 8.13% (inactive) and -10.5% (inactive).

Take `Nc1ccc(C(=O)O)c(O)c1`: the activity (max response) was 12.8% (inactive).

Consider `CN1CCC(N(Cc2cccs2)c2ccccc2)CC1`, for which the activity (max response) is 6.02% (inactive).

In the case of `O=C1CC[C@@H](C(=O)O)N1`, the activity (max response) was -6.66% (inactive).

In the case of `Nc1ccc(C(=O)O)cc1`, the activity (max response) was 6.83% (inactive).

Consider `C[C@@H](OC[C@@]1(c2ccccc2)CC[C@]2(CCC(=O)N2)CN1)c1cc(C(F)(F)F)cc(C(F)(F)F)c1`, for which the Potency was 25.1 µM (active).

Consider `COc1nc(C)cnc1NS(=O)(=O)c1cccnc1-c1ccc(-c2nnco2)cc1`, for which the activity (max response) is 3.93% (inactive).

For `CN(C)CCNC(=O)NC[C@H]1CC[C@@H]2[C@H](O1)c1cc(C(F)(F)F)ccc1N[C@H]2c1ccccc1`, the Potency was 0.251 µM (active).

Consider `CC(=O)NC(Cc1ccccc1)C(=O)O` (stereo not given), for which the activity (max response) is -3.3% (inactive).

On to `CC(C)c1ccc2c(c1)c(SC(C)(C)C)c(CC(C)(C)C(=O)O)n2Cc1ccc(Cl)cc1`, for which the activity (max response) was 11.6% (inactive).

For the compound `CC(=O)Oc1ccccc1C(=O)O`, the activity (max response) was 9.69% (inactive) and -6.24% (inactive).

With `c1ccc(-c2nc[nH]c2-c2ccccc2)cc1`, the activity (max response) is -22.8% (inactive).

Regarding `CC(C)(C)c1ccc(C(=O)CCCCl)cc1`, the activity (max response) was 6.38% (inactive).

As to `CC/C=C(\C(=O)N[C@@H]1C(=O)N2C(C(=O)OCOC(=O)C(C)(C)C)=C(COC(N)=O)CS[C@H]12)c1csc(N)n1`, the activity (max response) is 13.8% (inactive).

Take `CN(C)C(=O)Nc1ccc(Cl)c(Cl)c1`: the activity (max response) was -2.09% (inactive).

For the compound `COC(=O)Nc1nc2ccc(C(=O)c3ccccc3)cc2[nH]1`, the Potency was 130 nM (active) and 316 nM (active).

`C[C@@H]1CCC[C@H](C)N1CCCC(O)(c1ccccc1)c1ccccn1` (stereo not given in full): the activity (max response) is -5.41% (inactive).

As for `CC(=O)Nc1ncc([N+](=O)[O-])s1`, the activity (max response) is 10.5% (inactive).

In the case of `Cc1ccc(CN2CCNCC2)cc1NC(=O)CNc1ccc(F)c(F)c1`, the activity (max response) is 11.8% (inactive).

`CO[C@@]1(NC(=O)CSCC#N)C(=O)N2C(C(=O)O)=C(CSc3nnnn3C)CS[C@@H]21`: the activity (max response) was 9.84% (inactive).

Consider `Cc1cc(OCCCc2c3n(c4c(-c5c(C)nn(C)c5C)c(Cl)ccc24)[C@H](C)CN(c2cn(C)c4ccc(C(=O)O)cc24)C3=O)cc(C)c1Cl`, for which the Potency was 2 µM (active).

As for `CC(=O)OCC(CCn1cnc2cnc(N)nc21)COC(C)=O`, the activity (max response) is 5.15% (inactive) and -10.4% (inactive).

On to `O=C(Nc1cccc2c(=O)cc(-c3nn[nH]n3)oc12)c1ccc(OCCCCc2ccccc2)cc1`, for which the activity (max response) is 13.6% (inactive).

For `Cc1c(CN2CCN(S(C)(=O)=O)CC2)sc2c(N3CCOCC3)nc(-c3cnc(N)nc3)nc12`, the Potency was 0.891 µM (active).

For the compound `CNC(=O)CN(CCN(CCN(CC(=O)[O-])CC(=O)NC)CC(=O)[O-])CC(=O)[O-].O.[Gd+3]`, the activity (max response) is -4.04% (inactive).

As for `C=CCNc1c(O)cc2c(O)c1C[C@@H](C)C[C@H](OC)[C@H](O)[C@@H](C)/C=C(/C)[C@H](OC(N)=O)[C@@H](OC)/C=C\C=C(\C)C(=O)N2`, the Potency was 3.16 µM (active).

`O=C(O)CNC(=O)c1ncc(-c2cccc(Cl)c2)cc1O`: the activity (max response) is 5.73% (inactive).

Regarding `O=C(NN1CCCC1)NS(=O)(=O)c1ccc(Cl)cc1`, the activity (max response) was 2.56% (inactive).

Consider `CC[N+](C)(C)c1cccc(O)c1`, for which the activity (max response) is 8.29% (inactive).

Turning to `CCNC(=O)[C@@H]1CCCN1C(=O)[C@H](CCCN=C(N)N)NC(=O)[C@H](CC(C)C)NC(=O)CNC(=O)[C@H](Cc1ccc(O)cc1)NC(=O)[C@H](CO)NC(=O)[C@H](Cc1c[nH]c2ccccc12)NC(=O)[C@H](Cc1cnc[nH]1)NC(=O)[C@@H]1CCC(=O)N1` ([pGlu]HWSYGLRP-NHEt), the activity (max response) is 7.58% (inactive).

Regarding `C[C@H]1CN(C[C@H](Cc2ccccc2)C(=O)NCC(=O)O)CC[C@@]1(C)c1cccc(O)c1`, the activity (max response) was 8.76% (inactive).

`CC(C)[C@@H]1CC[C@@H](C)CC1=O`: the activity (max response) is 11.9% (inactive).
